The record followed here is PubChem BioAssay.

Assay [1] relates to Plasmodium falciparum Sir2 (PF13_0152, Sir2A). Nature of the assay: pfSir2 binders on small-molecule microarrays, primary screen, biochemical, small-molecule microarray, 635 nm fluorescence (AID 1098).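 Also: score merges spot fluorescence intensity with its signal-to-noise ratio.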 The settings on record: small-molecule microarray binding, fluorescence 635 nm; higher = more signal.
Assay [2] is described as follows: small-molecule microarray binders of probe aDKK1, primary screen, biochemical, biotinylated probe, 635/667 nm fluorescence (AID 1099).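 Also: score merges 667nm spot fluorescence with signal to noise across triplicate slides.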 The following applies: higher = more signal.
Assay [3] is described as follows: small-molecule microarray binders of probe aCHRDL2, primary screen, biochemical, biotinylated probe, 635/667 nm fluorescence (AID 1100). The following applies: higher = more signal.
The nature of assay [4]: splicing luciferase reporter signal modulators, primary screen, spliceosome inhibition project, cell-based, HEK293, splice +/- reporter (AID 1101).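 Also: HEK293 cells carrying a splicing-competent luciferase reporter gene; test concentration not given here.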 The settings on record: luminescence, 24 h, higher = more signal, called active from +8 up or from −8 down. In general terms: Reporter assays use an easily measured gene product as a stand-in for the process of interest.
In assay [5] the target is Fibroblast growth factor 10 (Homo sapiens) (UniProt O15520). Nature of the assay: FGF10 binders on small-molecule microarrays, primary screen, biochemical, small-molecule microarray, 635 nm fluorescence (AID 1102). The following applies: FGF10 binding, fluorescence 635 nm, higher = more signal.
Chain of Fibroblast growth factor 10 (Homo sapiens) (O15520 whole entry, looked up): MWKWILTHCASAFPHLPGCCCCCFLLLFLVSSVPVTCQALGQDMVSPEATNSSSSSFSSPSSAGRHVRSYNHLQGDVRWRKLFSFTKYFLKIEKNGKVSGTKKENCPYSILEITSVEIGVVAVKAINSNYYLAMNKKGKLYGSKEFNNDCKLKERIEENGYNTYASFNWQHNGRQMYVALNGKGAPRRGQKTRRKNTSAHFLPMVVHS
Assay [6] has as its system glycogen synthase kinase-3 (GSK3A per assay name; protocol says GSK3B). Nature of the assay: GSK3 binders on small-molecule microarrays, primary screen, biochemical, small-molecule microarray, 635 nm fluorescence, GSK3A (AID 1103). Also: the record names both GSK3A and GSK3B. The following applies: small-molecule microarray binding, fluorescence 635 nm; higher = more signal.
In assay [7] the target is Epidermal growth factor receptor (Homo sapiens) (UniProt P00533). Nature of the assay: EGFR binders on small-molecule microarrays, primary screen, biochemical, small-molecule microarray, 635 nm fluorescence (AID 1104).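 Also: score merges 667 nm emission intensity with spot signal to noise over triplicate slides.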 The following applies: EGFR binding, higher = more signal.
Chain of Epidermal growth factor receptor (Homo sapiens) (P00533 whole entry, looked up): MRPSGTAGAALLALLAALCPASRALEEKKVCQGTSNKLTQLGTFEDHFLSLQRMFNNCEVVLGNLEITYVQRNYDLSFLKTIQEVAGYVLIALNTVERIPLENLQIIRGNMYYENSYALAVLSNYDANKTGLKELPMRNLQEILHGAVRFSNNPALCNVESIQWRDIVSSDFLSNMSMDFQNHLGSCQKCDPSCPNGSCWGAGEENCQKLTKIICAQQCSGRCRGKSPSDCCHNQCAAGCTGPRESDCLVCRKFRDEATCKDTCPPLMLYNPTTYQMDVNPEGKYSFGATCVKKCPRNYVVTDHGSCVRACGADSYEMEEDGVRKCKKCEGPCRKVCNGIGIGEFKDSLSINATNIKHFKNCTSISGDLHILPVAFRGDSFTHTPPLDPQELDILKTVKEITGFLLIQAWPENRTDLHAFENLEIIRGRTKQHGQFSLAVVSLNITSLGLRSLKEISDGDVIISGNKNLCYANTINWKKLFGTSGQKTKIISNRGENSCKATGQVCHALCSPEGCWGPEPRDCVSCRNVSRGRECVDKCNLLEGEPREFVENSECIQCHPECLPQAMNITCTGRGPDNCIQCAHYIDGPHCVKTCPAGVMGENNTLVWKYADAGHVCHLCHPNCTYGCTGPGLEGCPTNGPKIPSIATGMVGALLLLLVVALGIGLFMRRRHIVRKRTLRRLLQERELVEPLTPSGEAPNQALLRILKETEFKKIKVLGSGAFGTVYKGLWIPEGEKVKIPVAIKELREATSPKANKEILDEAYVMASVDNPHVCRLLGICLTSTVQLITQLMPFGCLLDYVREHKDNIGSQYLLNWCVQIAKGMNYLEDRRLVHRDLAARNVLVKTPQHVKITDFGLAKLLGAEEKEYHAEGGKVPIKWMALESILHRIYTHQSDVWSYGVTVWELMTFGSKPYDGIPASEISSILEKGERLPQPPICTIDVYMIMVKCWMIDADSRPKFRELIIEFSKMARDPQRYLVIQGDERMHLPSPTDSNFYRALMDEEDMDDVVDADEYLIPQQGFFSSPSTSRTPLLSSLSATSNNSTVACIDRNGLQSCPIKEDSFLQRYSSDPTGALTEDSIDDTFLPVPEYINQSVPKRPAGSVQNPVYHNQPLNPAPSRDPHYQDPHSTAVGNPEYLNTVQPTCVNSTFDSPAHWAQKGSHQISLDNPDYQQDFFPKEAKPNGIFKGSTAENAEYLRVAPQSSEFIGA
Assay [8] deals with Follistatin-related protein 3 (Homo sapiens) (UniProt O95633). Nature of the assay: FSTL3 binders on small-molecule microarrays, primary screen, biochemical, small-molecule microarray, 635 nm fluorescence (AID 1105).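 Also: score merges emission near 667 nm and signal to noise per printed spot across three slides.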 The following applies: FSTL3 binding, higher = more signal.
Chain of Follistatin-related protein 3 (Homo sapiens) (O95633 whole entry, looked up): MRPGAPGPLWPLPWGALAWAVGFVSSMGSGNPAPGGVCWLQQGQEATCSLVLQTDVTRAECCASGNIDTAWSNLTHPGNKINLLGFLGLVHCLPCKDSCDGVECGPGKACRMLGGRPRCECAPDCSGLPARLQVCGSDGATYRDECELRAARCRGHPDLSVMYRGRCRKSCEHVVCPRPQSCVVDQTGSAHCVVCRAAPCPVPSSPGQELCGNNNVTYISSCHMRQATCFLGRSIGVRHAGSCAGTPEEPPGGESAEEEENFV
Assay [9] deals with Dickkopf-related protein 1 (Homo sapiens) (UniProt O94907). Nature of the assay: DKK1 binders on small-molecule microarrays, primary screen, biochemical, small-molecule microarray, 635 nm fluorescence scan (AID 1106).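 Also: score merges emission near 667 nm with signal to noise over three replicate slides.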 The settings on record: DKK1 binding, higher = more signal.
Chain of Dickkopf-related protein 1 (Homo sapiens) (O94907 whole entry, looked up): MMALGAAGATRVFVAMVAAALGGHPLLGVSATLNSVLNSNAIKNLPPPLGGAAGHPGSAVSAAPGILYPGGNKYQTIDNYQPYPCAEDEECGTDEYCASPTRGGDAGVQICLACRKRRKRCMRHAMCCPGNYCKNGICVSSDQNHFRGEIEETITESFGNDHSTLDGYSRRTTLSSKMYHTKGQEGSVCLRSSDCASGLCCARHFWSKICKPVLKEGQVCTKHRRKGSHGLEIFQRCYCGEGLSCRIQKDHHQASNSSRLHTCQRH
Assay [10] deals with Inhibin beta A chain (activin A). Nature of the assay: INHBA (activin A) binders on microarrays, primary screen, biochemical, small-molecule microarray, 635 nm fluorescence scan (AID 1107).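 Also: mouse activin A protein probed at 4.33 µg/mL on printed slides; score merges bound-protein fluorescence near 667 nm with spot signal-to-noise.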 The settings on record: small-molecule microarray binding, higher = more signal.
Assay [11] deals with Human papillomavirus type 1a protein E7 (residues 44-93). Nature of the assay: HPV1a E7 fragment binders on microarrays, primary screen, biochemical, small-molecule microarray, residues 44-93, 635 nm fluorescence (AID 1108).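 Also: E7 fragment applied at 1 µg/mL in TBST for 1 h at 4 C; score combines spot fluorescence with its signal to noise ratio.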 The following applies: small-molecule microarray binding, fluorescence 635 nm; higher = more signal.
Assay [12] in a line: modulators of HCV replicon luciferase signal, primary screen, HCV replication inhibitor project, Huh7 cells, luciferase reporter (AID 1109).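 Also: huh7 hepatoma cells harbouring a luciferase neomycin HCV replicon reporter; luciferase luminescence as measure of HCV replicon replication; test concentration not given here.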 The following applies: 48 h, higher = more signal.
Assay [13] addresses Left-right determination factor 2 (Homo sapiens) (UniProt O00292). Nature of the assay: LEFTY2 binders on small-molecule microarrays, primary screen, biochemical, small-molecule microarray, 635 nm fluorescence scan (AID 1110). The settings on record: LEFTY2 binding, higher = more signal.
For assay [14], the target named is Calmodulin-1 (Homo sapiens) (UniProt P0DP23). Nature of the assay: CALM1 binders on microarrays, EGTA buffer, profiling panel, biochemical, small-molecule microarray, Cy5-labelled CALM1 (AID 1111).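 Also: labelled calmodulin applied in Tris saline Tween buffer holding calcium plus EGTA and DTT.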 The following applies: Cy5-CALM1 binding fluorescence, higher = more signal.
Assay [15] shares this target. Nature of the assay: calcium-bound CALM1 binders on microarrays, profiling panel, artefact control for SMM control-protein annotation, biochemical, small-molecule microarray, Cy5-labelled CALM1, plus calcium (AID 1112).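 Also: score merges spot fluorescence with signal to noise from triplicate slides.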 The following applies: Cy5-CALM1 binding fluorescence, higher = more signal.
Assay [16] is described as follows: small-molecule microarray binders of probe aWnt5a, primary screen, biochemical, biotinylated probe, 635/667 nm fluorescence (AID 1113).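 Also: score merges 667 nm fluorescence intensity with signal-to-noise per printed feature.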 The following applies: higher = more signal.
A short description of assay [17]: small-molecule microarray binders of probe aShh, primary screen, biochemical, biotinylated probe, 635/667 nm fluorescence (AID 1114).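 Also: probe is biotin-labelled aShh protein from a stem cell growth factor screen; measures binding of labelled protein to compounds printed on the slide; score merges feature fluorescence at 667 nm with signal-to-noise.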 The settings on record: higher = more signal.
Assay [18] can be described thus: small-molecule microarray binders of probe aNog, primary screen, biochemical, biotinylated probe, 635/667 nm fluorescence (AID 1115).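 Also: probe is biotinylated aNog protein used at 0.15 µg/mL for 1 h at 4 C; z-score combines 667 nm fluorescence of each spot with its signal to noise.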 The following applies: higher = more signal.
Assay [19] deals with Torsin-1A-interacting protein 1 (Homo sapiens) (UniProt Q5JTV8). Nature of the assay: LAP1 binders from COS7 cell lysate, primary screen, small-molecule microarray, 635/667 nm fluorescence (AID 1116). The settings on record: COS7-hLAP1 lysate binding, 635 nm fluorescence, higher = more signal.
Chain of Torsin-1A-interacting protein 1 (Homo sapiens) (Q5JTV8 whole entry, looked up): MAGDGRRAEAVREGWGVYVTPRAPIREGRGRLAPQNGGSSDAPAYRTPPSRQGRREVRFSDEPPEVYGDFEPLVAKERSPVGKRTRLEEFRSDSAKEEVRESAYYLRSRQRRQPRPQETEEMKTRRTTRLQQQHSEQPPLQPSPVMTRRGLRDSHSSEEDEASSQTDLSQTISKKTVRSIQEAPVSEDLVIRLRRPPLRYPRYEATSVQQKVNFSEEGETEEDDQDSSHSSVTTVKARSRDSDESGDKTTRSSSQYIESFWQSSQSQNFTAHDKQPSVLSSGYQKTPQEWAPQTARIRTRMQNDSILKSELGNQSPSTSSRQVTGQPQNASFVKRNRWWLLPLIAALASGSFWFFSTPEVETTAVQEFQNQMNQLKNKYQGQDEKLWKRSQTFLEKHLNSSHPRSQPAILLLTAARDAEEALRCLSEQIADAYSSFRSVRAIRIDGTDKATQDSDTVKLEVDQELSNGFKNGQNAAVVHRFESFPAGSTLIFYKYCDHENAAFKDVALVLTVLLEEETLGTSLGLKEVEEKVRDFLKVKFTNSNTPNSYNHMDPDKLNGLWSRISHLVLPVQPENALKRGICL
In assay [20] the target is Alpha-bungarotoxin (Bungarus multicinctus) (UniProt P60615). Nature of the assay: alpha-bungarotoxin binders on microarray, profiling panel, artefact control for SMM control protein annotation, biochemical, small-molecule microarray, Alexa647 label, 635/667 nm fluorescence (AID 1117). The following applies: alpha-BTX-A647 binding fluorescence, higher = more signal.
Chain of Alpha-bungarotoxin (Bungarus multicinctus) (P60615 whole entry, looked up): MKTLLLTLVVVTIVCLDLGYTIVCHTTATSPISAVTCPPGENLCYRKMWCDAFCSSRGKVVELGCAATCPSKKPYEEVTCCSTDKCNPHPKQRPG

Active and inactive are the calls of the source.

Chain of Left-right determination factor 2 (Homo sapiens) (O00292 whole entry, looked up): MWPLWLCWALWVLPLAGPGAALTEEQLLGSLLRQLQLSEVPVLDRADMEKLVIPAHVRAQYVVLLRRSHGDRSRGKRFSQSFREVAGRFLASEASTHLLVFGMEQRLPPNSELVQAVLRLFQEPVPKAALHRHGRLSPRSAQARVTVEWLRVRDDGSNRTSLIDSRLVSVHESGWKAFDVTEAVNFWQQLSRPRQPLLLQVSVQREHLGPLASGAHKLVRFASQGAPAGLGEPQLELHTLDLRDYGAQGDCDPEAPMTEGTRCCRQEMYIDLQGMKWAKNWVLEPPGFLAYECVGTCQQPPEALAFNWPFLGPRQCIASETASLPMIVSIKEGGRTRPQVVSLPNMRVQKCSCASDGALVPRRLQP

Consider `CC(C)N1C(=O)c2ccccc2[C@](C)(C(=O)NCC(F)(F)F)[C@@H]1c1ccc(CO)cc1`, for which the composite z-score in assay [1] was 0.0632; in [2], 0.698; in [3], 1.06; in assay [5], -1.28; in assay [6], -0.907; in assay [7], -0.333. The composite z-score in [8] was -0.961; in assay [9], -0.693; in assay [10], 0.177; in [11], -0.39; in assay [13] it was -1.41; in assay [14], -0.625. For the same molecule, the composite z-score in [15] was 0.179; in assay [16], 0.0031; in [17], -0.153; in assay [18], 0.543; in [19], 0.716; in assay [20], -0.573. Moreover, the z-score in assay [4] is 0.88 (inactive); in assay [12], 0.164.
For `O=C(NCCN1CCOCC1)[C@@H]1c2ccccc2C(=O)N(Cc2ccccc2C(F)(F)F)[C@H]1c1ccc(CO)cc1`, the composite z-score in [1] is 0.99; in assay [2], -0.745; in assay [3], -0.31; in assay [5], -0.393; in assay [6] it was 0.0726; in [7], -1.11. In addition, the composite z-score in assay [8] is -0.708; in assay [9], -1.28; in assay [10], -0.735; in assay [11], 1.01; in assay [13], -1.45; in assay [14] it was -0.804. For the same molecule, the composite z-score in assay [15] was -0.56; in [16], -0.145; in [17], -0.73; in [18], 0.0703; in assay [19], -0.851; in assay [20] it was -0.755. The z-score in [4] is -0.422 (inactive); in assay [12], -0.513.
For the molecule `COc1ccc(C#Cc2ccc3c(c2)[C@]2(C(=O)N3)[C@H](C(=O)O)[C@H]3C(=O)O[C@H](c4ccccc4)[C@H](c4ccccc4)N3[C@@H]2c2ccccc2OCCO)cc1`, the composite z-score is 1.54 in [1]; -0.161 in assay [2]; -0.126 in [3]; 1.16 in assay [5]; 1.31 in assay [6]; 0.481 in assay [7]. Further, the composite z-score in assay [8] was 0.509; in [9], 0.301; in assay [10] it was -0.658; in [11], 0.263; in assay [13], 0.694; in assay [14], 1.04. In addition, the composite z-score in assay [15] is 0.604; in assay [16], -0.235; in assay [17], 0.0777; in assay [18], 0.279; in assay [19] it was 0.835; in assay [20], 2.21. Also, the z-score is -2.14 (inactive) in [4] and -2.19 in [12].
Consider `CN(C)CCCNC(=O)[C@@]1(C)c2ccccc2C(=O)N(Cc2ccc(OC(F)(F)F)cc2)[C@H]1c1ccc(CO)cc1`, for which the composite z-score was 1.33 in assay [1]; -0.0469 in [2]; 0.63 in [3]; -0.365 in assay [5]; -0.417 in assay [6]; -0.786 in assay [7]. Besides, the composite z-score is -0.811 in assay [8]; -0.912 in assay [9]; 0.462 in [10]; 0.0228 in assay [11]; -1.01 in assay [13]; -0.415 in assay [14]. Also, the composite z-score in [15] was 0.522; in assay [16], -0.115; in [17], -0.0978; in assay [18], 0.738; in assay [19], 1.76; in [20], 1.5. In addition, the z-score in assay [4] was 0.399 (inactive); in assay [12], -2.26.
On to `COC(=O)[C@@]1(Cc2ccccc2)[C@H]2c3cc(C(=O)N(C)C)n(Cc4ccc(S(C)(=O)=O)cc4)c3C[C@H]2CN1C(=O)c1ccccc1`, for which the composite z-score in assay [1] was 0.308; in assay [2] it was 1.1; in [3], 1.22; in assay [5], 0.648; in [6] it was 0.0903; in assay [7], -0.366. Besides, the composite z-score is -0.0624 in assay [8]; -0.618 in assay [9]; 0.749 in assay [10]; -1.1 in [11]; -0.115 in [13]; 1.69 in assay [14]. Besides, the composite z-score in [15] was determined as 1.11; in [16] it was 0.0613; in assay [17], 0.954; in assay [18], 0.35; in assay [19], 1.29; in assay [20] it was 0.548. Further, the z-score is 0.376 (inactive) in assay [4] and -0.912 in assay [12].
